Records with an inconclusive call do not appear. Activity calls are given as the source filed them. Unless noted, calls follow the shape of the dose curve; as a rule, active = well fitted curve in the direction sought with a large enough effect in the repeat runs; inconclusive = weak or mixed curves; inactive = no such curve, though single readings can be large; an effect the other way counts as inactive or inconclusive.
Assays:
[1] = target: Thyrotropin receptor (Homo sapiens) (UniProt P16473); test: qHTS assay to identify small molecule antagonists of the thyroid stimulating hormone receptor (TSHR) signaling pathway (AID 1259385; calls by dose curve; also: nearly all actives have a fitted effect of over 20% in size)
Outline: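 TSHR-HEK293 cells (800/well) plated 18 h, then compounds with Ro20-1724 and TSH at 1.5 ng/mL final, 30 min at room temperature. cAMP quantified by HTRF (cAMP-d2/anti-cAMP-cryptate, 1 h); 15 concentrations in triplicate.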

[2] = qHTS assay to identify small molecule agonists of the estrogen receptor alpha (ER-alpha) signaling pathway in the presence of an antagonist - cell viability counter screen (AID 1259386);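 also: series mostly up to about 92 µM; cells exposed to compounds for 22 h at 37 °C before the viability read; nearly all actives have a fitted effect of over 30% in size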
Outline: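 VM7Luc4E2, stripped-serum pre-culture 5 d; 24hr plating; +ICI-182,780 10.0nM final; cpds 15 conc, 22hr, 37C/5% CO2; CellTiter-Fluor added at 21hr, fluorescence 1hr later.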

[3] = target: Progesterone receptor (Homo sapiens) (UniProt P06401); test: qHTS assay to identify small molecule agonists of the progesterone receptor (PR) signaling pathway (AID 1346784; calls by dose curve; also: nearly all actives have a fitted effect of over 30% in size)
Outline: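 Using charcoal-stripped serum (2%) to limit endogenous steroids, PR-UAS-bla HEK 293T cells received compounds for 16 hr at 37C after 6 hr plating; beta-lactamase FRET fluorescence was recorded following 2 hr substrate loading at room temperature.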

[4] = target: Progesterone receptor (Homo sapiens) (UniProt P06401); test: qHTS assay to identify small molecule antagonists of the progesterone receptor (PR) signaling pathway (AID 1346795; active = well fitted inhibition curve with a large enough effect in the signal ratio in the repeat runs, not every such curve was filed as active; the % refers to the signal ratio)
Outline: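 Inhibition of R5020-induced (1 nM final) beta-lactamase reporter signal in PR-UAS-bla HEK293T cells was scored by FRET fluorescence after overnight (16 hr) compound treatment.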

[5] = qHTS assay to identify small molecule antagonists of the progesterone receptor (PR) signaling pathway - cell viability counter screen (AID 1346798); also: series mostly up to about 92 µM; nearly all actives have a fitted effect of over 50% in size
Outline: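 ATP content as viability readout: CellTiter-Glo luminescence, 30 min room temperature, in PR-UAS-bla HEK293T cells after 16 hr compound/R5020 treatment at 37C and 5% CO2.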

[6] = qHTS assay to identify small molecule agonists of the progesterone receptor (PR) signaling pathway - cell viability counter screen (AID 1346799; calls by dose curve; also: nearly all actives have a fitted effect of over 45% in size)
Outline: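 Cytotoxicity in PR-bla HEK293T cells: 16 h compound, 37C; CellTiter-Glo added post-FRET read; luminescence after 30 min RT.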

[7] = qHTS assay to identify small molecule antagonists of the TGF-beta/Smad signaling pathway - cell viability counter screen (AID 1346824); also: nearly all actives have a fitted effect of over 50% in size
Outline: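 SBE-bla HEK 293T cells, incubated overnight, then compound plus 0.25 ng/mL TGF-beta1 (stock added) for 5 hr at 37 C. Viability was read in the same wells by CellTiter-Glo luminescence after 30 min at room temperature.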

[8] = qHTS assay to identify small molecule agonists of the TGF-beta/Smad signaling pathway - cell viability counter screen (AID 1346829); also: top concentration of the series differs between compounds; nearly all actives have a fitted effect of over 45% in size
Outline: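 Cytotoxicity counter screen: CellTiter-Glo luminescence (30 min, room temperature) measured in the SBE-bla HEK 293T reporter wells after 5 hr compound treatment at 37 C and the 2 hr substrate step.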

[9] = qHTS assay to identify small molecule agonists of the TGF-beta/Smad signaling pathway (AID 1346859; active = well fitted activation curve with a large enough effect in the signal ratio in the repeat runs, not every such curve was filed as active; the % refers to the signal ratio; also: series mostly up to about 77 µM)
Outline: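 Stable Smad binding element-beta-lactamase HEK 293T cells; 5 hr compound exposure at 37 C under 5% CO2; 2 hr room-temperature substrate step; fluorescence excited at 405 nm, collected at 460 nm and 530 nm.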

[10] = target: Thyrotropin-releasing hormone receptor (Homo sapiens) (UniProt P34981); test: qHTS assay to identify small molecule antagonists of the thyrotropin-releasing hormone receptor (TRHR) signaling pathway (AID 1346877; active = well fitted inhibition curve with a large enough effect in the repeat runs, not every such curve was filed as active; also: series mostly up to about 51 µM)
Outline: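 Intracellular calcium fluorescence, read kinetically every second over 3 min, reports TRH-evoked signalling in HEK293 cells carrying TRHR. Test compounds were added 5 min ahead of a 1 nM TRH challenge.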

[11] = target: Thyrotropin-releasing hormone receptor (Homo sapiens) (UniProt P34981); test: qHTS assay to identify small molecule agonists of the thyrotropin-releasing hormone receptor (TRHR) signaling pathway (AID 1346891; calls by dose curve;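 also: HEK293 cells expressing TRHR with calcium dye readout; series mostly up to about 58 µM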)
Outline: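 In 1536-format, 1500 TRHR-Hek293 cells per well grew 18 h, took up calcium dye for 2 h at 37 °C, received compound, and were read kinetically; 15-point titrations, triplicates.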

[12] = Human pregnane X receptor (PXR) small molecule agonists, qHTS cell viability counter screen (AID 1346977); also: nearly all actives have a fitted effect of over 50% in size
Outline: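 Readout is CellTiter-Fluor fluorescence from PXR-Luc HepG2 cells. Plated cells rested 5hr, then were treated with compounds for 24hr at 37C and 5% CO2, with reagent present during the last hour.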

[13] = Caspase-3/7 induction in HepG2 cells by small molecules, qHTS assay (AID 1346978); also: nearly all actives have a fitted effect of over 15% in size
Outline: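 Wild-type HepG2 cells, 2,000/well, settled 5 hr at 37 C and 5% CO2, then compound-treated for 17 hr; caspase-3/7 activity read by luminescent Caspase-Glo 3/7 after 30 min at room temperature.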

[14] = Caspase-3/7 induction in CHO-K1 cells by small molecules, qHTS cell viability counter screen (AID 1346979); also: nearly all actives have a fitted effect of over 35% in size
Outline: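 To flag cytotoxic compounds, treated CHO-K1 wild-type cells were given CellTiter-Fluor at 16hr and read fluorescently after 1hr at 37C; the caspase-3/7 luminescence was measured in these same wells.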

[15] = Caspase-3/7 induction in HepG2 cells by small molecules, qHTS cell viability counter screen (AID 1346981); also: series mostly up to about 92 µM; nearly all actives have a fitted effect of over 30% in size
Outline: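 HepG2, WT, 2,000 cells/well; 5 hr pre-incubation 37 C/5% CO2; compound pin-transferred from DMSO; 16 hr exposure; CellTiter-Fluor, 1 hr; fluorescence read.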

[16] = target: Nuclear receptor subfamily 1 group I member 2 (Homo sapiens) (UniProt O75469); test: Human pregnane X receptor (PXR) small molecule agonists, qHTS assay (AID 1346982); also: nearly all actives have a fitted effect of over 35% in size
Outline: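 Luciferase signal from ONE-Glo (30 min, room temperature) measured activation of hPXR-driven CYP3A4 reporter expression in PXR-Luc HepG2 cells treated with compounds for 24 hr at 37 C.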

[17] = Caspase-3/7 induction in CHO-K1 cells by small molecules, qHTS assay (AID 1346980); also: nearly all actives have a fitted effect of over 15% in size
Outline: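 Wild-type CHO-K1 cells exposed to compounds for 17hr at 37 C, 5% CO2. Caspase-3/7 activity then measured by Caspase-Glo 3/7 luminescence after 30min at room temperature.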

Measured: Potency

Sequence of Thyrotropin receptor (Homo sapiens) (P16473 whole entry, looked up): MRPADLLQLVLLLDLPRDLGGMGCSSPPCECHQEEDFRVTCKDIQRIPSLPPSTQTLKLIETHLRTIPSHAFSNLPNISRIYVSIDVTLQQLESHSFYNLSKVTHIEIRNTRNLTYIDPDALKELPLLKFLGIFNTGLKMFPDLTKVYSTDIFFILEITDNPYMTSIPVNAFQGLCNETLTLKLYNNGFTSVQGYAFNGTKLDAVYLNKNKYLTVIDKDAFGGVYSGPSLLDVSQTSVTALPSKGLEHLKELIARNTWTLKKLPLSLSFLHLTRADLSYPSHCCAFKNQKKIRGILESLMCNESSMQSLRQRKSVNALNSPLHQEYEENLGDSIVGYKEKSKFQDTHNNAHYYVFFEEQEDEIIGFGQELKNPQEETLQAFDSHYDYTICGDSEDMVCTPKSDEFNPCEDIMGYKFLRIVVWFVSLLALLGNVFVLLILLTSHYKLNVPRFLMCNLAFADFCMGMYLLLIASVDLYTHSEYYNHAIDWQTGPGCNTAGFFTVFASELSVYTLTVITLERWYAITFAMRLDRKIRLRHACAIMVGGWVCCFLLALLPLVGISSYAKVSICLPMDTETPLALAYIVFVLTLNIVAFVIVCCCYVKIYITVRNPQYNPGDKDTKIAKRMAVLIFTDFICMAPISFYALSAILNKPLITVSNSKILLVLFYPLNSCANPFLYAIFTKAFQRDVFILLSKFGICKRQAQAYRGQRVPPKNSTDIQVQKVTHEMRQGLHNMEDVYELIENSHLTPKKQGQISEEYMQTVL
Sequence of Progesterone receptor (Homo sapiens) (P06401 whole entry, looked up): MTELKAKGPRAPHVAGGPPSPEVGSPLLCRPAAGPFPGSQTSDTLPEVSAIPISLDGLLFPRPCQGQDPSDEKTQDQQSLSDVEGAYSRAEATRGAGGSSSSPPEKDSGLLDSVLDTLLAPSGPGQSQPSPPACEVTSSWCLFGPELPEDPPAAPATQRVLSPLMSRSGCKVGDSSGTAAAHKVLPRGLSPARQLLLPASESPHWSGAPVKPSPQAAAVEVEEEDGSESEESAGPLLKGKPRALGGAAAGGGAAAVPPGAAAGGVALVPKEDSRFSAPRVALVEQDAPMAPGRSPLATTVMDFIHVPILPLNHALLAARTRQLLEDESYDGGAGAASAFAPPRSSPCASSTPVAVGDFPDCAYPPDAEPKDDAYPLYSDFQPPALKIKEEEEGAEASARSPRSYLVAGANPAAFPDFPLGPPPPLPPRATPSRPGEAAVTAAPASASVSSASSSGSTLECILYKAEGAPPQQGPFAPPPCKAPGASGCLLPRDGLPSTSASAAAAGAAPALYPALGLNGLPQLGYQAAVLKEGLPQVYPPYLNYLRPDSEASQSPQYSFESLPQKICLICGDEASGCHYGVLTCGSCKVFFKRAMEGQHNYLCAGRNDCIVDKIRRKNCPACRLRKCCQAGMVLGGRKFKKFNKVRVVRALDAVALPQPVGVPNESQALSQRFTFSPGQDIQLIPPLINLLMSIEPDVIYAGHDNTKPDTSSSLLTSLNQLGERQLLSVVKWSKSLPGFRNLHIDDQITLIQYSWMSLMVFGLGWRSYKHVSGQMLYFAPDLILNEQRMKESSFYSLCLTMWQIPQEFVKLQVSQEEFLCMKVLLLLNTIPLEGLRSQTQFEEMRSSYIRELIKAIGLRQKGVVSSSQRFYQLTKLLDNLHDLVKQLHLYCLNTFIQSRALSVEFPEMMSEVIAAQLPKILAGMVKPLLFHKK
Sequence of Nuclear receptor subfamily 1 group I member 2 (Homo sapiens) (O75469 whole entry, looked up): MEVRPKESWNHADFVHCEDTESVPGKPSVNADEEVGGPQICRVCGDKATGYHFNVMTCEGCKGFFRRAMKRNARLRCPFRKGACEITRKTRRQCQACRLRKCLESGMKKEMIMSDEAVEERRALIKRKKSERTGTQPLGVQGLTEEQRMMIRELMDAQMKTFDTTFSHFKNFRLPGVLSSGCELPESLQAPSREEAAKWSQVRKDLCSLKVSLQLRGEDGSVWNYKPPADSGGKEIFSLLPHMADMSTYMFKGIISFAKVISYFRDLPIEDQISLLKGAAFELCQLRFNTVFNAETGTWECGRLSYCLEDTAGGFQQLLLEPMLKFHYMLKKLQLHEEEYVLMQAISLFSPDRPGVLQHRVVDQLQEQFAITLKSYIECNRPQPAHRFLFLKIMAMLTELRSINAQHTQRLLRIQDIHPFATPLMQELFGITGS
Sequence of Thyrotropin-releasing hormone receptor (Homo sapiens) (P34981 whole entry, looked up): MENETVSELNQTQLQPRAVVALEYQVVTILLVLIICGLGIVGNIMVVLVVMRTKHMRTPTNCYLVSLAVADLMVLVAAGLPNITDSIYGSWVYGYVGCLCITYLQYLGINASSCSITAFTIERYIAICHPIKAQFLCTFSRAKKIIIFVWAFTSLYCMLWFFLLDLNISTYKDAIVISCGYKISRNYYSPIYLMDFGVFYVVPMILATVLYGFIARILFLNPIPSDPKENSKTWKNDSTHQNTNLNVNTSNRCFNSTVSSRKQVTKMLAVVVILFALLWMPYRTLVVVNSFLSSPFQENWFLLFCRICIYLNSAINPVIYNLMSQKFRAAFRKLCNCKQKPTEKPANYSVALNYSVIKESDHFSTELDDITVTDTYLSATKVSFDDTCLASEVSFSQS

CC(C)(C)C(=O)C(Cl)Cl
not listed: [17]
inactive: all other assays above

CC(=NC#N)N(C)Cc1ccc(Cl)nc1
inactive: all assays above

COc1ccc(C=O)cc1O
inactive: all assays above

CCSC(=O)Cl
not listed: [14]
inactive: all other assays above

CC(C)(C)NC[C@H](O)c1ccc(O)cc1Cl
inactive: all assays above

CCC1(CC)C(=O)C=CNC1=O
inactive: all assays above

O=P(O)(O)c1ccccc1
not listed: [16]
inactive: all other assays above

C=C(Cl)CCl
not listed: [17]
inactive: all other assays above

Reference: PubChem BioAssay (Tox21)
